Measured values reported in PubChem BioAssay (NCATS).
Inconclusive results are not listed. A call without a number means that no potency is given here. The source made the active and inactive calls. Unless noted, calls come from the whole dose curve; as a rule, active = well fitted curve in the direction sought with a large enough effect; inconclusive = small, poorly fitted or top-dose-only effect, or another doubt; inactive = no such curve, though single readings can be large; an effect the other way counts as inactive or inconclusive.

What was measured:
[1] = qHTS for differential inhibitors of proliferation of Plasmodium falciparum line 7G8 (AID 1815);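 note: parasite growth measured after three days of incubation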; note: potency is the fitted concentration of half-maximal effect
[2] = qHTS for differential inhibitors of proliferation of Plasmodium falciparum line GB4 (AID 1816); details: Potency: Plasmodium falciparum GB4 proliferation inhibition;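 note: parasite growth measured after 72 h incubation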; note: potency is the fitted concentration of half-maximal effect
[3] = qHTS for differential inhibitors of proliferation of Plasmodium falciparum line 3D7 (AID 1876); note: potency is the fitted concentration of half-maximal effect
[4] = qHTS for differential inhibitors of proliferation of Plasmodium falciparum line D10 (AID 1877);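 note: parasites grown with compound for 72 h before DNA staining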; note: potency is the fitted concentration of half-maximal effect
[5] = qHTS for differential inhibitors of proliferation of Plasmodium falciparum line Dd2 (AID 1882); details: Potency: Plasmodium falciparum Dd2 proliferation inhibition; note: nearly all actives have a fitted effect of over 65% in size; note: potency is the fitted concentration of half-maximal effect
Method in brief: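 RBC culture, 0.3% parasitemia / 2.5% Hct final; cpd added by pin tool in DMSO; 72 h, 37 C, 5% CO2; lysis buffer + SYBR Green I, o/n RT dark; FI 485/535; norm. to artemisinin 0.29 uM and DMSO.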

[6] = qHTS for differential inhibitors of proliferation of Plasmodium falciparum line HB3 (AID 1886); details: Potency: Plasmodium falciparum HB3 proliferation inhibition;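 note: parasites grown with compound for 72 h before SYBR Green readout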; note: potency is the fitted concentration of half-maximal effect
[7] = qHTS Assay for Modulators of Human Peripheral Myelin Protein 22 (PMP22) Expression/Activity (AID 1967; active = well fitted curve in the direction sought with a large enough effect in the signal ratio; the % refers to the signal ratio)
Method in brief: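 Engineered MSC80 cells, Pmp22-promoter green and EF-alpha red luciferase reporters; 24h compound treatment at 37 °C. Concentration-response fits on green, red and ratio signals, each overlap-corrected, with %Activity normalized to untreated wells.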

[8] = target: ATP-dependent DNA helicase Q1 (Homo sapiens) (UniProt P46063); experiment: qHTS Validation Assay for Inhibitors of RecQ-Like Dna Helicase 1 (RECQ1) (AID 2353)
Chain of ATP-dependent DNA helicase Q1 (Homo sapiens) (P46063 whole entry, looked up): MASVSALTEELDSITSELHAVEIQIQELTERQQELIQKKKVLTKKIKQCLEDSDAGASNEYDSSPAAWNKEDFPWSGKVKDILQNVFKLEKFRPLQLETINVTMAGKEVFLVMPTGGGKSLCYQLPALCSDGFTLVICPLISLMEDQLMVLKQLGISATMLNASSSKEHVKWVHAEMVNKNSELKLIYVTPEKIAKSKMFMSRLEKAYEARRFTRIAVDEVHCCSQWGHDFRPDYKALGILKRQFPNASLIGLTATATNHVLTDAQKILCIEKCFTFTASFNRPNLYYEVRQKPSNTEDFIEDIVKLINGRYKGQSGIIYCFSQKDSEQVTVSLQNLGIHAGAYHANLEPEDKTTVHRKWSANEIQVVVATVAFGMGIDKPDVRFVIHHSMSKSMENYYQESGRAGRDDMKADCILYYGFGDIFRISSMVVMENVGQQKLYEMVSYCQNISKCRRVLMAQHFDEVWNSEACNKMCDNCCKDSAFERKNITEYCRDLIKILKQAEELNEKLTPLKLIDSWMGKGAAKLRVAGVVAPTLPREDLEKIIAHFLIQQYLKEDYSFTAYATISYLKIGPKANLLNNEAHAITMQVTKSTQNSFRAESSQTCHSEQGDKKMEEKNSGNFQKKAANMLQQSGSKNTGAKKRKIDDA
Method in brief: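 RECQ1T1 50 nM; forked duplex (20 bp + 30-nt ss tails) 200 nM, ATP 2 mM final; pH 8.0, 2 mM MgCl2, 2.5 ug/ml poly(dI-dC); 15 min compound preincubation; discontinuous kinetic read over 2 h at RT.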

[9] = Cytometric Cell-Based qHTS for Inhibitors of the mTORC1 Signaling Pathway in MEF (Tsc2-/-, p53-/-) Cells (AID 2660);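 note: percent of cells above a phospho-rpS6 to PI ratio cutoff in each well; series mostly up to about 38 µM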
Method in brief: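 Tsc2-/-, p53-/- MEFs (empty vector) exposed to compound 24 h at 37 C, fixed, stained with Alexa-488 anti-phospho-rpS6 Ser235/236 and propidium iodide. Acumen laser scanning; phospho-S6/PI ratio thresholded against 7.5 nM rapamycin, reported as % positive cells.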

[10] = High Content Imaging Cell-Based qHTS for Inhibitors of the mTORC1 Signaling Pathway in MEF (Tsc2-/-, p53-/-) Cells (AID 2666);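 note: percent of cells scored positive for phospho-rpS6 Ser235/236 immunostaining by imaging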
Method in brief: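 Inhibition of rpS6 phosphorylation is measured by immunofluorescence imaging in empty-vector Tsc2-/-, p53-/- mouse embryonic fibroblasts after 24 hrs compound exposure at 37 degree Celsius. Results are reported as % positive cells per well.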

[11] = High Content Imaging Cell-Based qHTS for Inhibitors of the mTORC1 Signaling Pathway in MEF Cells (AID 2667);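 note: Tsc2-/- p53-/- MEFs stably re-expressing wild-type Tsc2 exposed 24 h; series mostly up to about 38 µM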
Method in brief: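 Fixed-cell imaging of phospho-S6 (Ser235/236, Alexa-488) after 24 hrs of compound treatment at 37 degree Celsius. Signal was normalized to Hoechst, and thresholds from the highest and lowest wells split cells into % active versus % non-active.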

[12] = Cytometry Cell-Based qHTS for Inhibitors of the mTORC1 Signaling Pathway in MEF cells (AID 2668); note: potency is the fitted concentration of half-maximal effect
Method in brief: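 In MEFs grown in DMEM + 10% FBS, a 24 hrs compound exposure preceded imaging of phospho-rpS6 Ser235/236 by laser-scanning cytometry.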

[13] = Validation screen for small molecules that induce DNA re-replication in MCF 10A normal breast cells (AID 463097); note: nearly all actives have a fitted effect of over 60% in size
Method in brief: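 Following 48 hr compound incubation (37 C, 5% CO2), MCF 10A cells receive Hoechst for 40 min at 37 C. Nuclei are then scanned (excitation 405 nm, emission 500-530 nm) for total fluorescence intensity.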

[14] = target: Ubiquitin carboxyl-terminal hydrolase 2 (Homo sapiens) (UniProt O75604); experiment: qHTS Validation Assay for Inhibitors of Ubiquitin-specific Protease USP2a Using CHOP2 as the Reporter (AID 463106)
Chain of Ubiquitin carboxyl-terminal hydrolase 2 (Homo sapiens) (O75604 whole entry, looked up): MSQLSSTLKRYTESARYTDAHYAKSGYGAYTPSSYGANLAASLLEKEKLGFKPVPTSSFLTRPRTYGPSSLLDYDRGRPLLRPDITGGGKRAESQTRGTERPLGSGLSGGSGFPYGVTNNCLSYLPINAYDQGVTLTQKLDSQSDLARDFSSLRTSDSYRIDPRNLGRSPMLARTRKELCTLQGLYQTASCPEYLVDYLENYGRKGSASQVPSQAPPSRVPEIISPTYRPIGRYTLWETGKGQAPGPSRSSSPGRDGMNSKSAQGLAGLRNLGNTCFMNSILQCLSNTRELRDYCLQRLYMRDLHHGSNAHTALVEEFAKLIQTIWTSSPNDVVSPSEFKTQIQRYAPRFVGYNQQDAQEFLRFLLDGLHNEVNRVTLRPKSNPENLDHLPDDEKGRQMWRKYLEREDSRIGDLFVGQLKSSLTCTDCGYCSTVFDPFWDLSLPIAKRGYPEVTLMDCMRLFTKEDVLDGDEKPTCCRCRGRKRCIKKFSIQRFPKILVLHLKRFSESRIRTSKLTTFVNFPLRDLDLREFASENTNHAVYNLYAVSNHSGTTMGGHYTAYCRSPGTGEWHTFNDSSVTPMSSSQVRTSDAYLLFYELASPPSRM
Method in brief: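 Inhibition is expressed relative to NEM as the full-inhibition control, with concentration-response curves classed by fit quality, magnitude and activity. Enzyme (USP2 core, 10nM) meets 25nM Ub-CHOP2 after compound preincubation; readings are taken at 60min.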

[15] = target: DNA polymerase III PolC-type (Bacillus subtilis (strain 168)) (UniProt P13267); experiment: qHTS Validation Assay for the Inhibitors of DNA Replication in Gram-Positive Bacteria (AID 485295);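 note: reconstituted holoenzyme with PolC plus beta clamp SSB and primase; PicoGreen fluorescence of double-stranded DNA made on primed circular M13 template; series mostly up to about 57 µM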
Chain of DNA polymerase III PolC-type (Bacillus subtilis (strain 168)) (P13267 whole entry, looked up): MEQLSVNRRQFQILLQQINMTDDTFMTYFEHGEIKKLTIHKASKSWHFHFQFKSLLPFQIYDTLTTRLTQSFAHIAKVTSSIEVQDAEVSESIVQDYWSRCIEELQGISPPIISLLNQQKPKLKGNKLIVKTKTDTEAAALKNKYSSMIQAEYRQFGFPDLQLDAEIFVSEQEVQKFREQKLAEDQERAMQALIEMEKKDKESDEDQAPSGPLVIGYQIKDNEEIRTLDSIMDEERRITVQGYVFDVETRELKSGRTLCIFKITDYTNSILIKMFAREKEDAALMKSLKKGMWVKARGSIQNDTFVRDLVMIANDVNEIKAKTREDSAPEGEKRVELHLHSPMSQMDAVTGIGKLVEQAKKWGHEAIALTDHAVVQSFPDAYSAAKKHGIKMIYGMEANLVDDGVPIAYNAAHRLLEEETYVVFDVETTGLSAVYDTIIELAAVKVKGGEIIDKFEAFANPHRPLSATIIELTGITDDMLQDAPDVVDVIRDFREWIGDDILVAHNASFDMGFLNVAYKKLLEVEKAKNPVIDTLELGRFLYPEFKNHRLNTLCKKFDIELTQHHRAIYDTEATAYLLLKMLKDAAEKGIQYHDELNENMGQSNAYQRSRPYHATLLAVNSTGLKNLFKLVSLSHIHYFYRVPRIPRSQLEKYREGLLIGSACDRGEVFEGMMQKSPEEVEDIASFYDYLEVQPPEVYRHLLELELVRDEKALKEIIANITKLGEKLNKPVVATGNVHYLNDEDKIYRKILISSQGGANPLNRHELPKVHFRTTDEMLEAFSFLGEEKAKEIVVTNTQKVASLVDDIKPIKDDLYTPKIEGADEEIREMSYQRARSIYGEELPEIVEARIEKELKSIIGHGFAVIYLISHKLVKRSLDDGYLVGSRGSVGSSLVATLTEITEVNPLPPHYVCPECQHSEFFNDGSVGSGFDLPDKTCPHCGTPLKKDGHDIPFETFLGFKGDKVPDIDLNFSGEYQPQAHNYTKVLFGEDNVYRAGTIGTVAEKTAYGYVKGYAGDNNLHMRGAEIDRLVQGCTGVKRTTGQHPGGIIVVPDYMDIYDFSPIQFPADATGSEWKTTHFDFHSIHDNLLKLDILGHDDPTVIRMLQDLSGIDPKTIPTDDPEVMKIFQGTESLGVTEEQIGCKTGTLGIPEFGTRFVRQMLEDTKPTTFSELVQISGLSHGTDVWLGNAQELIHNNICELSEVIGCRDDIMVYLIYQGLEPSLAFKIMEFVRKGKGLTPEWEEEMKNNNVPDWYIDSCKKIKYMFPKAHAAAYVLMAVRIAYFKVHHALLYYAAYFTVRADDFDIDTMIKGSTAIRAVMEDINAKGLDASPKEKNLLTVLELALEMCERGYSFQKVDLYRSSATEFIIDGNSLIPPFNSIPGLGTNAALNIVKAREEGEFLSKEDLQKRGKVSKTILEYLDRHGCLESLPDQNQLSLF
Method in brief: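 Inhibition of DNA synthesis by the reconstituted PolC holoenzyme, monitored through PicoGreen staining of dsDNA formed from ssM13Gori, dNTPs and NTPs, with compound preincubation and room-temperature reaction.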

[16] = target: Tumor susceptibility gene 101 protein (Homo sapiens) (UniProt Q99816); experiment: qHTS Validation Assay for Iinhibitors of HIV-1 Budding by Blocking the Interaction of PTAP/TSG101 (AID 485342; calls by dose curve)
Chain of Tumor susceptibility gene 101 protein (Homo sapiens) (Q99816 whole entry, looked up, the tested form may be a part): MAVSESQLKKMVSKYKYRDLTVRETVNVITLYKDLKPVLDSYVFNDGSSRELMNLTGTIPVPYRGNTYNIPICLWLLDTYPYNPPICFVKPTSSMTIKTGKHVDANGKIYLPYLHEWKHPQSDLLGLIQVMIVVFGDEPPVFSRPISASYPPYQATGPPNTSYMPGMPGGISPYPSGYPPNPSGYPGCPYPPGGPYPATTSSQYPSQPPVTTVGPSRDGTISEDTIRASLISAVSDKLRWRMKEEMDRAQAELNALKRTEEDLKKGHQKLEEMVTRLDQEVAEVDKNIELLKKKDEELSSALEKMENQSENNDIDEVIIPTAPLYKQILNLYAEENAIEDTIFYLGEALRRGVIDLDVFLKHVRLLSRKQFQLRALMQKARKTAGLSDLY
Method in brief: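 Compound wells held the Tsg101 binding domain (10 uM) and a FITC-conjugated PTAP peptide (50 nM) in buffer at pH 7.5 containing 0.15 M NaCl and 0.01% Tween 20; polarization was recorded after 20 min, r.t.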

[17] = qHTS for differential inhibitors of proliferation of Plasmodium falciparum line W2 (AID 1883); details: Potency: Plasmodium falciparum W2 proliferation inhibition;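 note: parasites grown with compound for 72 h before lysis and staining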; note: potency is the fitted concentration of half-maximal effect
[18] = target: Ferritin light chain (Equus caballus) (UniProt P02791); experiment: qHTS Validation Assay for Identification of Novel General Anesthetics (AID 2323); note: series mostly up to about 77 µM
Chain of Ferritin light chain (Equus caballus) (P02791 2-175 limits assumed): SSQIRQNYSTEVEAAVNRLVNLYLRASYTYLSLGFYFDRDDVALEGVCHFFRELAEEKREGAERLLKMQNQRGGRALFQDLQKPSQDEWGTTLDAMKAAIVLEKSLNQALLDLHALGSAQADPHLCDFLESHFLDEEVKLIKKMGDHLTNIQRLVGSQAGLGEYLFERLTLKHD
Method in brief: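 Normalized fluorescence response, scaled between free 1-AMA and 1-AMA/apoferritin complex, fitted to a four-parameter Hill equation for concentration-effect values. Binding mix: 10 uM horse-spleen apoferritin, 50% saturated 1-AMA in PBS; read 380/535 nm after 10 min.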

[19] = target: RecQ-like DNA helicase BLM (Homo sapiens) (UniProt P54132); experiment: qHTS Validation Assay for Inhibitors of Bloom's syndrome helicase (BLM) (AID 2364)
Chain of RecQ-like DNA helicase BLM (Homo sapiens) (P54132 whole entry, looked up): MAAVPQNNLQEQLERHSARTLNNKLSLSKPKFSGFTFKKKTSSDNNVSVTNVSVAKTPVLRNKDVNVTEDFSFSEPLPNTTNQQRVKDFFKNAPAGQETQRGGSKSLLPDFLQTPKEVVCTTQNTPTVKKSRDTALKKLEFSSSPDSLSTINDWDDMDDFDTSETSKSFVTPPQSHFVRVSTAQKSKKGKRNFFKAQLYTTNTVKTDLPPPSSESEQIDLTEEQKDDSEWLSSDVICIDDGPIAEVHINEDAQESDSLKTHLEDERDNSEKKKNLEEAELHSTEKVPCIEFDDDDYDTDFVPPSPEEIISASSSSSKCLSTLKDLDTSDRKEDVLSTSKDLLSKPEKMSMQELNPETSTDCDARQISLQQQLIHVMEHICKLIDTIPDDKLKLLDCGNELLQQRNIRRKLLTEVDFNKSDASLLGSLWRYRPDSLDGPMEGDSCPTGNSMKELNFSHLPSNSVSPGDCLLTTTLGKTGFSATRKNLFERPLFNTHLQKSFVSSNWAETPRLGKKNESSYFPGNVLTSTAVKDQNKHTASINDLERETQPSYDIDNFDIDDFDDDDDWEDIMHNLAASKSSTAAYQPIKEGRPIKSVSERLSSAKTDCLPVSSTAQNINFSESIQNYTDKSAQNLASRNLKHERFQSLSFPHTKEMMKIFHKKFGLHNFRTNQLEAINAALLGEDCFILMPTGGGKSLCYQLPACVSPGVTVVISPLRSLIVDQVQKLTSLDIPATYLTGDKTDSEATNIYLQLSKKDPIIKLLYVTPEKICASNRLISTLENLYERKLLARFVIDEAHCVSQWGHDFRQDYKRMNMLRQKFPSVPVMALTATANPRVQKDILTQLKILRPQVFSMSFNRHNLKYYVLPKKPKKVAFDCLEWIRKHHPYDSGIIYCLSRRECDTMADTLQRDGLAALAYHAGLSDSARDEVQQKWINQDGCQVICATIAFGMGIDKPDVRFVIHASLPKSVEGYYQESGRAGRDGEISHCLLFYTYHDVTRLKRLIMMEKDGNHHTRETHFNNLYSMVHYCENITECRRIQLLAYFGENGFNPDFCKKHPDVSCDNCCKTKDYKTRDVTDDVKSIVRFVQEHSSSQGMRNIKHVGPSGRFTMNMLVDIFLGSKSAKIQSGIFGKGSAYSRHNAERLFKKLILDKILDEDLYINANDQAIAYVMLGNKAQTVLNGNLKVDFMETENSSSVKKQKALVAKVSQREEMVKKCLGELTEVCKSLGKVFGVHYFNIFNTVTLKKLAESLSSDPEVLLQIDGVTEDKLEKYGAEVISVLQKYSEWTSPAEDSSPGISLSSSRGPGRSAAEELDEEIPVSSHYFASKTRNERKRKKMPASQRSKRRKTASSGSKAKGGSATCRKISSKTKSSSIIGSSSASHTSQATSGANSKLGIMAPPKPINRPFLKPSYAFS
Method in brief: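 BLM 50 nM in 25 mM Tris-HCl pH 8.0, 5 mM NaCl, 2 mM MgCl2, 1 mM DTT, 0.01% Tween-20, 2.5 ug/ml poly(dI-dC); 15 min cpd preinc, RT. Start: 200 nM forked DNA + 2 mM ATP (final). TAMRA read, 2 reads 2 h apart.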

SMILES | Potency [1] | Potency [2] | Potency [3] | Potency [4] | Potency [5] | Potency [6] | outcome [7] | Potency [8] | Potency [9] | Potency [10] | Potency [11] | Potency [12] | outcome [13] | outcome [14] | outcome [15] | outcome [16] | Potency [17] | outcome [18] | outcome [19]
CC(C)(C(=O)O)c1ccc(C(O)CCCN2CCC(C(O)(c3ccccc3)c3ccccc3)CC2)cc1 (stereo not drawn) | inactive | inactive | inactive | inactive | inactive | inactive | inactive | inactive | inactive | inactive | inactive | inactive | inactive | inactive | inactive | inactive |  |  | 
OCCN1CCN(CCCN2c3ccccc3Sc3ccc(Cl)cc32)CC1 | 3.55 µM (active) | 4.47 µM (active) | 2.82 µM (active) | 8.91 µM (active) | 7.94 µM (active) | 5.01 µM (active) |  | inactive |  | inactive |  | 7.36 µM (active) |  | inactive | inactive | inactive | 2.51 µM (active) | inactive | inactive
Cc1cc(N)c2ccccc2[n+]1CCCCCCCCCC[n+]1c(C)cc(N)c2ccccc21 |  | 0.251 µM (active) | 0.0501 µM (active) | 0.112 µM (active) | 2.24 µM (active) | 0.126 µM (active) |  | inactive | inactive | inactive |  | 7.36 µM (active) |  | inactive | inactive | inactive |  | inactive | inactive
CNCCCC1c2ccccc2C=Cc2ccccc21 | 5.62 µM (active) | 10 µM (active) | 10 µM (active) | 14.1 µM (active) |  | 11.2 µM (active) |  | inactive | inactive | inactive | inactive | inactive | inactive | inactive | inactive | inactive | 4.47 µM (active) | inactive | inactive
CC(C)NC[C@H](O)c1ccc(O)c(O)c1 | inactive | inactive | inactive |  | inactive |  |  | inactive | inactive | inactive | inactive | inactive | inactive | inactive | inactive | inactive |  | inactive | 
CC1=C(/C=C/C(C)=C/C=C/C(C)=C/C(=O)O)C(C)(C)CCC1 | 14.1 µM (active) |  | inactive | inactive |  |  |  | inactive | inactive | inactive | inactive | inactive |  | inactive | inactive | inactive | 14.1 µM (active) |  | 
CN(C)CCCN1c2ccccc2Sc2ccc(Cl)cc21 | 4.47 µM (active) | 11.2 µM (active) | 4.47 µM (active) | 12.6 µM (active) | 12.6 µM (active) | 8.91 µM (active) |  | inactive | inactive | inactive |  |  |  | inactive | inactive | inactive | 3.55 µM (active) | inactive | inactive
C[C@](N)(Cc1ccc(O)cc1)C(=O)O | inactive | inactive | inactive | inactive | inactive | inactive |  | inactive | inactive | inactive | inactive | inactive | inactive | inactive | inactive | inactive | inactive | inactive | 
CC1=C(CC(=O)O)c2cc(F)ccc2/C1=C\c1ccc(S(C)=O)cc1 (stereo not drawn) | inactive | inactive | inactive | inactive | inactive | inactive |  | inactive | inactive | inactive | inactive | inactive | inactive | inactive | inactive | inactive |  |  | 
Nc1cc(=O)[nH]c(N)n1 | inactive | inactive | inactive | inactive | inactive | inactive |  | inactive | inactive | inactive | inactive | inactive | inactive | inactive | inactive | inactive | inactive | inactive | 
CC(=O)OCC(=O)[C@@]1(O)CC[C@H]2[C@@H]3CCC4=CC(=O)CC[C@]4(C)[C@H]3C(=O)C[C@@]21C | inactive | inactive | inactive | inactive | inactive | inactive |  | inactive | inactive | inactive | inactive | inactive | inactive | inactive | inactive | inactive |  | inactive | 
